Screening results: PubChem BioAssay, National Center for Advancing Translational Sciences (NCATS)
Only some compounds are listed: those with a hit (about 11% of all), similar ones and a draw of the others.
HPGD inh – inhibitors of human 15-hydroxyprostaglandin dehydrogenase (HPGD). purified HPGD, NADH fluorescence kinetic, PGE2 substrate. P15428. 150,000 tested, 4.3% active. Potency, µM, hits mostly inhibitors. AID 894; active means well fitted inhibition curve with a large enough effect, not every such curve was filed as active; inconclusive means small, poorly fitted or top-dose-only effect, or another doubt; inactive means no such curve, though single readings can be large or run the other way
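20 nM HPGD preincubated 15 min at room temperature with compound in 50 mM Tris-HCl pH 8, 0.01% Tween 20. Started with 1 mM NAD+ and 30 uM prostaglandin E2; NADH fluorescence (360/450 nm) read 5 times over 30-s intervals, last minus first.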
ALDH1A1 inh – inhibitors of human aldehyde dehydrogenase 1A1 | Purified ALDH1A1, NADH fluorescence, propionaldehyde substrate | 220,000 tested, 7.3% active | Potency, µM (doses to about 75.3 µM), most hits filed as inhibitors | AID 1030 | P00352; active means well fitted inhibition curve with a large enough effect, not every such curve was filed as active; inconclusive means small, poorly fitted or top-dose-only effect, or another doubt; inactive means no such curve, though single readings can be large or run the other way
HttQ103 aggreg – inhibitors of mutant huntingtin aggregate formation in PC12 cells; PC12 HttQ103-GFP aggregates, Acumen cytometry, 40 h; Potency, µM (titrated, usually from 46.1 µM), actives largely listed as inhibitors; 220,000 tested, 1.1% active; AID 1688; further: nearly all actives have a fitted effect of over 60% in size
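Steps: seed 1500 PC12 HTTQ103-GFP cells/well; add tebufenozide, 100 nM final; add compound titration; add ATPLite reagent; quantify GFP aggregates by laser scanning cytometry.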
GoLoco inh red – blocks human Gai1 binding to RGS12 GoLoco peptide, red readout; AID 880; Potency, µM (doses to about 61.6 µM), most hits filed as inhibitors; Gai1:RGS12 GoLoco peptide FP, rhodamine, 10 min; 230,000 tested, 0.44% active; active means well fitted inhibition curve with a large enough effect, not every such curve was filed as active; inactive means no such curve, though single readings can be large or run the other way; further: nearly all actives have a fitted effect of over 30% in size
Target sequence (P63096 whole entry, looked up): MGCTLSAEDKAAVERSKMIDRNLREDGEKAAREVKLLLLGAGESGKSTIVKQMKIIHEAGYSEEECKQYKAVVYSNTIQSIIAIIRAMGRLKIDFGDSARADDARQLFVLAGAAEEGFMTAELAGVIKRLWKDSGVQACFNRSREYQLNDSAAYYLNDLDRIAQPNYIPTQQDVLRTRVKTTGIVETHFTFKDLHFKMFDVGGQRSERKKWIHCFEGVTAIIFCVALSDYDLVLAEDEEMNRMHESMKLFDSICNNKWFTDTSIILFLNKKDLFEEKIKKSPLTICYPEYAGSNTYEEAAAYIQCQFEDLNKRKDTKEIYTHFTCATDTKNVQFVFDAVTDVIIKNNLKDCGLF
HTT cytoprotect – protects HTT-Q103 PC12 cells, measured by ATP | Potency, µM (doses to about 56.4 µM), usual class: activators | 230,000 tested, 0.14% active | PC12 HTT-Q103 induced, cytoprotection, ATP luminescence, 40 h | AID 1471; further: nearly all actives have a fitted effect of over 45% in size
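PC12 cells with ecdysone-inducible HTT exon 1 Q103-GFP, induced with 100 nM tebufenozide and co-treated with library compounds in a dose series (1536-well, 1500 cells/well). Cytoprotection read as ATP content by ATPlite luminescence.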
PNC assembly inh – blocks assembly of the perinucleolar compartment | PC3M PTB-GFP, PNC prevalence imaging, 16 h; stronger effect = lower value | activity change (PNC), negative = inhibition, % at 10 µM | 140,000 tested, 3.1% active | AID 2417;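 active means readout at or below -70, meaning at least 70% loss of cells showing the perinucleolar compartment, a nuclear body marking cancer cells; inconclusive means readout between -30 and a set limit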
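Compounds are pinned in duplicate onto adhered PC3M cells stably expressing GFP-tagged PTB and incubated 16 h at 37 C. Cells are then fixed, nuclei stained with Hoechst, and PNC-positive cells counted.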
A number is an active result; 0 = inactive; ? = inconclusive; - = not tested or not shown; [ ] = remark or other dose. Unless noted, the call rests on the fitted dose curve; in most records, active means well fitted curve in the direction sought with a large enough effect; inconclusive means small, poorly fitted or top-dose-only effect, or another doubt; inactive means no such curve, though single readings can be large; an effect the other way counts as inactive or inconclusive.

SMILES	HPGD inh	ALDH1A1 inh	HttQ103 aggreg	GoLoco inh red	HTT cytoprotect	PNC assembly inh
Cc1ccc(-c2nnc(SCc3nc4ccccc4[nH]3)n2Cc2ccco2)cc1	0	15.8µM	0	0	0	0
COc1ccc(NC(=O)/C(C#N)=C/c2cc(C)n(-c3ccc(N4CCOCC4)c([N+](=O)[O-])c3)c2C)cc1	0	0	0	0	0[10 µM]	0
COc1ccc(CCNC2=C(Cl)C(=O)N(CCc3ccc(OC)c(OC)c3)C2=O)cc1OC	0	0	0	0	0	0
COc1ccc(OC)c(NC(=O)c2ccc3nc(-c4ccccc4)c(-c4ccccc4)nc3c2)c1	0	10µM	0	0	0[10 µM]	0
CN1CCN(S(=O)(=O)c2cc([N+](=O)[O-])ccc2N2CCCCCC2)CC1	0	?	?	0	0	0
Cc1nn(C)c(C)c1/C=N/N=C1\CCC2C3CCc4cc(O)ccc4C3CCC12C (stereo not drawn)	0	0	0	0	0	?
Nc1c(S(=O)(=O)O)cc(Nc2cccc(S(N)(=O)=O)c2)c2c1C(=O)c1ccccc1C2=O	?	?	-	0[14.2 µM]	0[10 µM]	-
COc1cc(N2CCCC2)c(OC)cc1/C=C(/C#N)c1cccc(F)c1	0	?	?	0	0	-88.7
O=c1c2ccccc2nnn1CSc1nnnn1-c1ccc(O)cc1	-	?	?	0	0	-
CC(C)=CCC1=C(O)[C@](O)(CC=C(C)C)C(=O)C(C(=O)CC(C)C)=C1O	0	0	-	0	0	-
CCCC(=O)NC(=S)Nc1ccc(Cl)cn1	0	25µM	0	0	0	0
COC(=O)c1cc(NC(=O)C2CC=CCC2C(=O)O)cc(C(=O)OC)c1 (stereo not drawn)	0	12.6µM	0	0	0[0.074 µM]	0
Nn1c(Cc2ccccc2F)nnc1SCCOc1ccc(Cl)cc1	?	?	0	0	-	0
CC(C)(C)c1cnnn1-c1ccc(C=O)cc1	0	25.1µM	0	0	0[10 µM]	?
COC(=O)CNC(=O)C1(C)C=CC2(CCCCC2)N1C(=O)OC (stereo not drawn)	0	0	-	0	0	-
O=C(c1ccc(Br)cc1)c1cc([N+](=O)[O-])ccc1N1CCCCC1	0	2.8µM	0	0	0	?
COc1ccc(S(=O)(=O)N2CCCCC2)cc1NS(=O)(=O)c1cc(Cl)ccc1Cl	0	2.2µM	0	0	-	?
Cc1onc(-c2ccccc2Cl)c1C(=O)Nc1ccc(-c2cn3cccnc3n2)cc1	?	?	0	0	0	-91
CC1(C)CC(=O)C/C(=N\NC(=O)C2CC2c2ccccc2)C1 (stereo not drawn)	-	32µM	0	0	0	-
COc1cccc(CNc2ccc3c(c2)CCC3)c1	0	13µM	0[9.22 µM]	0	0	0
Cc1ccc(S(=O)(=O)N2CCN(C(C)CC(=O)O)CC2)cc1 (stereo not drawn)	-	0	0	0	0	-
COc1ccc(C(=S)N2CCN(c3cccc(Cl)c3)CC2)c(OC)c1	-	20µM	0	0	-	-
CC(C)NC(=O)N1CC[C@@]2(CCCN(S(=O)(=O)c3ccccc3)C2)C1	0	0	-	0	0	-
CCCCCCCCC(=O)N/N=C(\C)c1ccco1	0	0	0	0	-	0
COc1ccc(-c2noc(CN(C)C(=O)Nc3ccccc3)n2)cc1	-	0	0	0	0	-
N[C@H](COP(=O)(O)O)C(=O)O	-	?	0	0	0	-
COc1cc(N2CCCC2)ccc1[N+](=O)[O-]	0	?	0	0	-	0
Nc1nc(SCc2ccc([N+](=O)[O-])cc2)c2ncn([C@@H]3O[C@H](CO)[C@H](O)[C@H]3O)c2n1	25.1µM	0	-	0	-	-
COc1cccc(SCc2noc(C(=O)NCc3ccccc3)c2C(=O)NCc2ccccc2)c1	-	-	0[9.22 µM]	0	0[10 µM]	-
